Source: PubChem BioAssay (NCI)
This is part of a sample that, as a whole, favours compounds with a hit. Of some 83,000 tested, about 20% had one in any assay.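 For each line, cells grew in 96-well plates with the test compound present at a single concentration for 48 hours.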 Active and inactive are the calls of the source. Rule for the calls: active = growth percent below 10; inactive = the rest.

Key:
Assay in all cases: NCI-60 one-dose screen, 48 h (100 = growth as untreated, 0 = no growth, -100 = all killed)
Conditions in all cases: 10 µM unless noted
NCI-H23 lung = system: NCI-H23 lung
NCI-H226 lung = system: NCI-H226 lung
NCI-H322M lung = system: NCI-H322M lung
HOP-62 NSCLC = system: HOP-62 NSCLC
NCI-H460 lung = system: NCI-H460 lung
HOP-92 NSCLC = system: HOP-92 NSCLC
NCI-H522 lung = system: NCI-H522 lung
A549/ATCC NSCLC = system: A549/ATCC NSCLC
786-0 renal = system: 786-0 renal
COLO 205 colon = system: COLO 205 colon
DU-145 prostate = system: DU-145 prostate
K-562 leukemia = system: K-562 leukemia
MALME-3M melanoma = system: MALME-3M melanoma
MDA-MB-231 breast = system: MDA-MB-231 breast
RXF 393 renal = system: RXF 393 renal
SF-268 CNS = system: SF-268 CNS
SF-295 CNS = system: SF-295 CNS
SF-539 CNS = system: SF-539 CNS
UACC-257 melanoma = system: UACC-257 melanoma
M14 melanoma = system: M14 melanoma

Measured: growth

COc1cnc2c(c1)C(=O)c1c-2n(CCCNCCN2CCOCC2)c(=O)c2cc([N+](=O)[O-])ccc12
inactive: SF-268 CNS 12.3%
active: NCI-H23 lung -21.7% | NCI-H226 lung -52.7% | NCI-H322M lung 6.04% | HOP-62 NSCLC -0.313% | NCI-H460 lung -55.2% | HOP-92 NSCLC -4.05% | NCI-H522 lung -19.9% | A549/ATCC NSCLC -72.1% | 786-0 renal -53.6% | COLO 205 colon -2.78% | DU-145 prostate 2.63% | K-562 leukemia 0.36% | MALME-3M melanoma -11.7% | MDA-MB-231 breast 2.48% | RXF 393 renal -32.3% | SF-295 CNS 1.52% | SF-539 CNS -1.79% | UACC-257 melanoma 5.34% | M14 melanoma 6.27%

CN1CCN(CCOc2ccc(-c3cnc4c(-c5ccccc5F)cnn4c3)cc2)CC1
inactive: NCI-H23 lung 46.5% | NCI-H226 lung 105% | NCI-H322M lung 57.9% | HOP-62 NSCLC 64.7% | NCI-H522 lung 66.8% | A549/ATCC NSCLC 22.4% | DU-145 prostate 60.9% | MDA-MB-231 breast 29.2% | RXF 393 renal 50% | SF-268 CNS 63.9% | SF-295 CNS 65% | SF-539 CNS 51.3%
active: NCI-H460 lung -63.3% | HOP-92 NSCLC 2.22% | 786-0 renal -73.5% | COLO 205 colon -79.3% | K-562 leukemia -50.3% | MALME-3M melanoma 7.94% | UACC-257 melanoma -7.9% | M14 melanoma -80.3%

O=c1[nH]c2c3ccncc3cc(-c3cccc(Cl)c3)c2c2cnccc12
active: HOP-62 NSCLC 0.205% | NCI-H460 lung 5.33% | HOP-92 NSCLC 5.61% | RXF 393 renal -16.5% | SF-539 CNS 2.59%
inactive: NCI-H23 lung 50.8% | NCI-H226 lung 29.6% | NCI-H322M lung 56.2% | NCI-H522 lung 53.7% | A549/ATCC NSCLC 27.4% | 786-0 renal 17.4% | COLO 205 colon 25.4% | DU-145 prostate 39.5% | K-562 leukemia 75% | MALME-3M melanoma 69.1% | MDA-MB-231 breast 35.1% | SF-268 CNS 53.9% | SF-295 CNS 31.4% | UACC-257 melanoma 49.5% | M14 melanoma 55.2%

Cc1cc(N(CCCNc2ccnc3cc(Cl)ccc23)Cc2ccco2)nc(N2CCN(C)CC2)n1
inactive: NCI-H23 lung 66% | NCI-H226 lung 88.3% | NCI-H322M lung 64.2% | HOP-62 NSCLC 48.2% | NCI-H460 lung 28.4% | HOP-92 NSCLC 79.9% | NCI-H522 lung 82.1% | A549/ATCC NSCLC 45% | 786-0 renal 59% | DU-145 prostate 55.6% | K-562 leukemia 12.9% | MDA-MB-231 breast 14.4% | RXF 393 renal 35.9% | SF-268 CNS 56.1% | SF-295 CNS 57.1%
active: COLO 205 colon -21.2% | MALME-3M melanoma -49.6% | SF-539 CNS -62.9% | UACC-257 melanoma -63.2% | M14 melanoma -82.5%

CN(CSc1ccc(Cl)cc1)c1ccc(CSc2ccc(Cl)cc2)cc1
inactive: NCI-H23 lung 90.6% | NCI-H226 lung 43.3% | NCI-H322M lung 86.4% | HOP-62 NSCLC 118% | NCI-H460 lung 62% | HOP-92 NSCLC 57.2% | NCI-H522 lung 32% | A549/ATCC NSCLC 50.5% | 786-0 renal 31.6% | COLO 205 colon 41% | DU-145 prostate 87.8% | K-562 leukemia 83.7% | MALME-3M melanoma 102% | MDA-MB-231 breast 22.2% | RXF 393 renal 68.7% | SF-268 CNS 43.3% | SF-295 CNS 70.5% | SF-539 CNS 47.4% | UACC-257 melanoma 76% | M14 melanoma 49.7%

CCCCC/C(=C\c1ccccc1)C1OC(C)C(C)O1 (stereo not given)
inactive: NCI-H23 lung 90.2% | NCI-H226 lung 83.4% | NCI-H322M lung 112% | HOP-62 NSCLC 93.5% | NCI-H460 lung 107% | HOP-92 NSCLC 95% | NCI-H522 lung 68.5% | A549/ATCC NSCLC 68.5% | 786-0 renal 91.2% | COLO 205 colon 106% | DU-145 prostate 103% | K-562 leukemia 91.3% | MALME-3M melanoma 104% | MDA-MB-231 breast 99.7% | RXF 393 renal 102% | SF-268 CNS 95.3% | SF-295 CNS 104% | SF-539 CNS 99.7% | UACC-257 melanoma 70.1% | M14 melanoma 87.8%

C[C@@H](Oc1ccc(C(=O)NS(=O)(=O)C(C)(C)C)cc1C(F)(F)F)c1ccc(Oc2ccccc2)cn1
inactive: NCI-H23 lung 61.2% | NCI-H226 lung 72.7% | NCI-H322M lung 54.3% | HOP-62 NSCLC 52.2% | NCI-H460 lung 45.7% | HOP-92 NSCLC 63.7% | NCI-H522 lung 24.5% | A549/ATCC NSCLC 74.8% | 786-0 renal 37.5% | COLO 205 colon 48.7% | DU-145 prostate 79.6% | K-562 leukemia 19.9% | MALME-3M melanoma 44.4% | MDA-MB-231 breast 68.9% | SF-268 CNS 54.3% | SF-295 CNS 22.2% | SF-539 CNS 29.8% | UACC-257 melanoma 51.5% | M14 melanoma 22.8%
active: RXF 393 renal -12.5%

CC(C)/C=C/CC[C@](C)(O)[C@H]1CC[C@]2(C)[C@@H]1CC[C@@H]1[C@@]3(C)C/C(=C/c4cccc(C(F)(F)F)c4)C(=O)C(C)(C)[C@@H]3CC[C@]12C
inactive: NCI-H23 lung 96.3% | NCI-H226 lung 94.9% | NCI-H322M lung 105% | HOP-62 NSCLC 103% | NCI-H460 lung 98.6% | HOP-92 NSCLC 92.7% | NCI-H522 lung 96.2% | A549/ATCC NSCLC 85% | 786-0 renal 101% | COLO 205 colon 113% | DU-145 prostate 96.8% | K-562 leukemia 86.2% | MALME-3M melanoma 100% | MDA-MB-231 breast 88.9% | RXF 393 renal 105% | SF-268 CNS 93.3% | SF-295 CNS 101% | SF-539 CNS 97.6% | UACC-257 melanoma 95.2% | M14 melanoma 91.5%
